Source: PubChem BioAssay
HT1080NT lethal = qHTS for induction of synthetic lethality in tumor cells producing 2HG: qHTS for the HT-1080-NT fibrosarcoma cell line | AID 686970, 2013 | hit rate 1.6% among 360,000 | Potency, µM (doses to about 46.1 µM), without a hit: top-dose activity, negative = less viability, actives largely listed as cytotoxic | HT-1080-NT fibrosarcoma viability, CellTiter-Glo ATP luminescence, 48 h;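 further: NT is the 2HG producing partner of a matched IDH1 knockdown line; potency means the concentration at half of the fitted maximal effect; 0% = DMSO-treated cells and -100% = media-only wells without cells; nearly all actives have a fitted effect of over 55% in size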
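A 48-hour cytotoxicity screen used HT-1080-NT cells plated 2 hours before compound delivery. ATP-based CellTiter-Glo luminescence measured viability, normalized to DMSO and no-cell controls.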
IL1B secr inh = qHTS for Inhibitors of Inflammasome Signaling: IL-1-beta AlphaLISA Primary Screen. THP-1 LPS/ATP IL-1B secretion, AlphaLISA, 16 h; stronger effect = lower value. activity change, % at 57.5 µM. AID 743279, 2014. hit rate 4.7% among 360,000; in the data active means activity change below about -50%; inconclusive means mostly about -30% to -49%
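THP-1 cells pretreated 1 hr with compounds (up to 57.5 uM final), then stimulated with LPS (250 ng/mL final) plus ATP (1.25 mM final); secreted IL-1B measured by AlphaLISA after 16 hr, decreased signal indicating inhibition.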
ELG1 repair inh = qHTS screen for small molecules that inhibit ELG1-dependent DNA repair in human embryonic kidney (HEK293T) cells expressing luciferase-tagged ELG1; Potency, µM (top dose mostly 46.1 µM), for inactives: at the highest dose activity change, negative = inhibition, usual class: inhibitors; AID 504467, 2011; hit rate 2.3% among 330,000; HEK293T ELG1-luciferase reporter, luminescence, 16 h; DNA damage induced by 5-fluorouridine; further: potency means the concentration at half of the fitted maximal effect; nearly all actives have a fitted effect of over 55% in size
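Step one: seed 2,000 cells per well. Step two: pin-transfer compound or DMSO alongside 5-fluorouridine. Step three: incubate 16 hr, 37 °C, 5% CO2. Step four: add ONE-Glo, wait 30 min, read luminescence.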
HT1080 IDH1KD tx = qHTS for induction of synthetic lethality in tumor cells producing 2HG: qHTS for the HT-1080-IDH1KD cell line. hit rate 2% among 360,000. HT-1080 IDH1 knockdown viability, ATP luminescence, 48 h. AID 686971, 2013. Potency, µM (series often up to 46.1 µM), for inactives: top-dose activity, negative = toxicity, actives largely listed as cytotoxic;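 further: potency means the concentration at half of the fitted maximal effect; 0% = DMSO wells and -100% = cell-free medium wells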
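Cytotoxicity counter-line: IDH1KD HT-1080, 48 h, CellTiter-Glo. Curves classed by r2, magnitude and activity.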
TDP1 cell CPT = qHTS for Inhibitors of human tyrosyl-DNA phosphodiesterase 1 (TDP1): qHTS in cells in presence of CPT | hit rate 12% among 420,000 | Potency, µM (titrated, usually from 46.2 µM), without a hit: at the top dose activity change, negative = growth inhibition, hits mostly inhibitors | chicken DT40 Tdp1-/-;hTDP1 cells + 20 nM CPT, ATP luminescence, 48 h; further: potency means the concentration at half of the fitted maximal effect; nearly all actives have a fitted effect of over 55% in size
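Chicken DT40 Tdp1-/- cells stably complemented with human TDP1 were seeded at 400 cells/well in medium containing 20 nM camptothecin, exposed to pin-transferred compounds, and grown at 37 °C for at least 48 hr. Viability was read as ATP luminescence.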
TDP1 cell noCPT = qHTS for Inhibitors of human tyrosyl-DNA phosphodiesterase 1 (TDP1): qHTS in cells in absence of CPT | DT40 Tdp1-/- hTDP1 cells, no CPT, ATP luminescence, 48 h | Potency, µM (titrated, usually from 46.2 µM), for inactives: top-dose activity change, negative = growth inhibition, hits mostly inhibitors | hit rate 15% among 420,000 | AID 686978, 2013; further: potency means the concentration at half of the fitted maximal effect; nearly all actives have a fitted effect of over 55% in size
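Luminescent ATP content (CellTiter-Glo) served as the growth readout. Knockout chicken DT40 cells expressing human TDP1 were exposed to compounds without camptothecin for a minimum 48 hr at 37 °C.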
* = called active by the depositor; ? = inconclusive; / = not tested or not shown; [ ] = another dose, or the depositor's remark. Only some compounds are listed: those with a hit (about 19% of all), similar ones and a draw of the others. Unless noted, the call rests on the fitted dose curve; in most records, active means well fitted curve in the direction sought with a large enough effect; inconclusive means small, poorly fitted or top-dose-only effect, or another doubt; inactive means no such curve, though single readings can be large; an effect the other way counts as inactive or inconclusive. Unless noted, on the % scale 0 is the no-effect control and ±100 the full control effect.

SMILES	HT1080NT lethal	IL1B secr inh	ELG1 repair inh	HT1080 IDH1KD tx	TDP1 cell CPT	TDP1 cell noCPT
CCN(CC)c1ccc(/C=N/NC(=O)OC)c(O)c1	-6.6%	-9.1	?	11.6%[9.24 µM]	?	25.9µM*
CSC1=NC2(CCN(C(=O)NC3CCCCC3)CC2)N=C1c1ccc(C(C)(C)C)cc1	/	/	/	/	-16.4%	-6.1%
COc1ccc(NC(=O)c2ccc(-c3ccc(F)cc3)o2)cc1OC	-0.1%	-28.4	/	-0.9%	20.6µM*	16.4µM*
CCOc1cc(C(=O)Nc2ccc(-c3nc4cc(C)ccc4o3)cc2)cc(OCC)c1OCC	/	/	/	/	11.6µM*	9.2µM*
CCCN(C(=O)c1cc(S(=O)(=O)N2CCc3ccccc32)cn1C)c1ccc(OCC)cc1	/	/	/	/	?	20.6µM*
Cc1cc(-c2ccc(C)c(S(=O)(=O)N3CCN(C(=O)c4ccco4)CC3)c2)on1	-6.2%	-14.6	-4.2%	2.7%	2.5%	8.7%
COc1ccc(OC)c(CCNC(=O)c2cnn(-c3ccc(C)cc3C)c2C2CCN(C(=O)OC(C)(C)C)CC2)c1	/	/	/	/	4.61µM*	14.6µM*
CSc1cccc(CN2CCCC(C(=O)Nc3cccc(-n4cccn4)c3)C2)c1 (stereo not drawn)	-10.5%	-65.9*	29.6%	-8.1%	?	?
CN(CC(=O)Nc1cccc(F)c1)C(=O)C1(c2ccccc2)CC1	-2.4%	-4.7	-12.8%	0.6%	-9.4%	3.9%
Cc1ccc(Nc2c(-c3ccco3)nc3nc(C)cc(C)n23)cc1	-9.6%	4.7	5.4%	-15.7%	?	?
CC(C)Oc1cccc(NC(=O)C2(C)CCCN2C(=O)C(C)C)c1 (stereo not drawn)	1.7%	0.0	/	?	?	-3.9%
Cc1ccn2c(Nc3ccccc3)c(-c3c[nH]c4ccccc34)nc2c1	/	/	/	/	16.4µM*	?
c1coc(Cn2c(-c3ccco3)nc3ccccc32)c1	-3.5%	12.0	?	-3.5%	?	?
CCC(C)(C)n1nnnc1C(c1cccs1)N1CCc2ccccc21 (stereo not drawn)	-25.3%	2.8	?	-9.4%	29.1µM*	16.4µM*
COC(=O)c1cccc(NS(=O)(=O)c2ccc(OC)c(OC)c2)c1C	-0.3%	0.0	?	-5.0%	?	?
CCOC(=O)c1ccccc1NC(=O)CN(c1ccccc1C)S(C)(=O)=O	1.7%	12.8	9.0%	-3.7%	?	16.4µM*
COc1ccccc1N1CCN(CCC(=O)Nc2cccc(Cl)c2)CC1	-13.3%	0.0	-26.6%	-10.2%	-13.7%	-12.3%
N[C@H](C(=O)O)[C@@H]1C[C@@H]1C(=O)O	/	/	/	/	9.5%	-2.7%
COC(=O)[C@@]1(Sc2ccc(C)cc2)CC(=O)N(c2ccccc2)[C@@H]1c1ccccc1	?	-4.8	/	?	18.4µM*	18.4µM*
CC(C(=O)Nc1ccccc1-c1ccccc1)N(C)Cc1nc2ccccc2c(=O)[nH]1 (stereo not drawn)	23.1µM*	18.1	?	23.1µM*	13µM*	20.6µM*
COc1cc2c(cc1OC)C(c1ccc([N+](=O)[O-])cc1)NC(=O)C2 (stereo not drawn)	11.0%	-5.1	29.5%	1.8%	4.0%	-19.2%
O=c1c2ccccc2nc2n1CCc1ccc(Br)cc1-2	?	-9.8	/	11.6%	-27.6%	?
Cn1c(=O)c2c(ncn2Cc2ccc(Cl)c(Cl)c2)n(C)c1=O	-12.5%	-13.0	?	-20.7%	23.1µM*	11.6µM*
Cc1cc(Cl)c2oc(C(=O)N(C)CCc3cnn(C)c3)c(C)c2c1	-2.2%	21.3	16.2%	8.0%	18.4µM*	-4.9%
COC(=O)[C@]1(Cc2ccccc2)N[C@H](CN(C)S(=O)(=O)c2ccc(C)cc2)[C@@H]2C(=O)N(Cc3ccccc3)C(=O)[C@@H]21	0.5%	-26.5	?	-1.3%	?	-29.2%
SMILES	HT1080NT lethal	IL1B secr inh	ELG1 repair inh	HT1080 IDH1KD tx	TDP1 cell CPT	TDP1 cell noCPT
[O-]/C(=C(\C(=S)Nc1cccc2ccccc12)[n+]1ccccc1)c1ccc(OC(F)F)cc1	-11.0%	18.4	?	-17.3%	?	20.6µM*
O=C(Nc1ccccc1N1CCCCC1)c1ccc(-c2ccc(Cl)cc2)o1	2.06µM*	26.2	0.6%	2.06µM*	3.26µM*	4.11µM*
CC(C)(C)n1nnnc1C(c1ccc(Cl)cc1)N1CCCc2ccccc21 (stereo not drawn)	4.4%	29.2	19.5%	9.7%	?	14.6µM*
CCOc1ccc(NC(=O)N(C(C)C)C2CCN(C(C)=O)CC2)cc1	/	/	/	/	3.3%	-7.4%
CCn1c(SCC(=O)Nc2ccc(F)cc2)nc2ccccc2c1=O	-15.0%	?	-14.7%	-13.0%	-9.7%	?
COc1ccc(-c2nc3c(-c4ccc(F)cc4)cnn3cc2C)cc1F	1.0%	3.7	1.6%	-3.4%	23.1µM*	14.6µM*
CCc1c(C(=O)NCCc2ccc(OC)c(OC)c2)[nH]c(C)c1C(C)=O	?	12.1	-12.3%	?	?	?
Cc1cc(F)ccc1S(=O)(=O)N1CCCCC1CCNC(=O)C(=O)NCc1ccccn1 (stereo not drawn)	-13.0%	-0.4	-0.4%	-9.9%	?	16.4µM*
CC12CCC(C)(c3nc4ccccc4nc31)C2(C)C	0.0%	31.9	0.3%	6.9%	8.7%	-8.7%
O=C(COc1cccc(Cl)c1)Nc1ccccc1N1CCCCC1	4.7%	29.5	12.2%	-0.6%	-26.3%	?
CC(=O)c1cccc(NS(=O)(=O)c2c(C)nc3sc(C)cn3c2=O)c1	/	/	/	/	18.4µM*	14.6µM*
COc1cc(Cl)ccc1OCc1cc(C(=O)N(C)CC2CCCCO2)no1 (stereo not drawn)	-1.2%	0.0	?	5.1%	-26.4%	-10.7%
CC(C)(C)c1ccccc1NC(=S)NC1CCCC1	-0.9%	10.6	-4.2%	-1.5%	?	?
O=c1c2ccccc2oc2nc(-c3ccco3)n(CCc3ccccc3)c(=O)c12	/	/	15.2%	/	/	/
Cc1nc2sccn2c(=O)c1S(=O)(=O)Nc1ccc(N2CCOCC2)c(Cl)c1	6.1%	32.5	-22.4%	-3.3%	18.4µM*	29.1µM*
